Compound activity: PubChem BioAssay, National Center for Advancing Translational Sciences (NCATS)
HEK cytotox = HEK 293 cell cytotoxicity | 6.6% of 94,000 active | AID 1345083 | Potency, µM (titrated, usually from 115 µM), for the others: at the highest dose activity change, negative = cytotoxicity, most hits filed as inhibitors | HEK 293 viability, ATP luminescence (CellTiter-Glo), 48-72 h; note: nearly all actives have a fitted effect of over 60% in size
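Read-out: CellTiter-Glo ATP luminescence. Cells: HEK 293, 250 cells/well. Exposure: 48 or 72 hr, 37 degree Celsius.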
NIH3T3 tox = kills NIH 3T3 cells. Potency, µM (top dose mostly 96.7 µM), for the others: top-dose activity change, negative = cytotoxicity, most hits filed as inhibitors. NIH 3T3 viability, CellTiter-Glo ATP luminescence, 48-72 h. 4.3% of 94,000 active. AID 1345082; note: nearly all actives have a fitted effect of over 55% in size
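NIH 3T3 cells at 400 cells/well received 23 nL of compound by pintool and were incubated 48 or 72 h at 37 °C. Viability was read as ATP-coupled CellTiter-Glo luminescence.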
FLuc inh = Photinus pyralis luciferase inhibition | Potency, µM (titrated, usually from 115 µM), actives largely listed as inhibitors | purified P. pyralis luciferase, luminescence, biochemical | AID 1347043 | 2.5% of 76,000 active | P08659; note: nearly all actives have a fitted effect of over 65% in size
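Luminescence read by CCD imaging after purified firefly luciferase (10nM final) was added to substrate buffer holding 10uM D-luciferin and 10uM ATP, pH 7.5, pre-dosed with compound.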
hNpr1 antagonist = antagonists of human natriuretic peptide receptor Npr1; P16066; HEK293 hNpr1 GloSensor cGMP, ANP-stimulated luminescence; Potency, µM (titrated, usually from 46.3 µM), without a hit: at the highest dose activity change, negative = inhibition, actives largely listed as inhibitors; 1.6% of 76,000 active; calls by dose curve; note: nearly all actives have a fitted effect of over 60% in size
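HEK293 cells stably expressing human Npr1 and cGMP GloSensor pGS-40F, loaded 2 h with 2% GloSensor reagent, given compound 30 min at room temperature. Luminescence read before and 20 min after 0.1 nM hNppA.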
GPT2 inhibitor = inhibitors of human GPT2 alanine aminotransferase. Recombinant GPT2, coupled pyruvate oxidase/HRP Amplex Red fluorescence. Potency, µM (highest dose often 57.7 µM), inactives show top-dose activity change, negative = inhibition, hits mostly inhibitors. 0.25% of 100,000 active; note: nearly all actives have a fitted effect of over 60% in size
Target sequence (Q8TD30 whole entry, looked up): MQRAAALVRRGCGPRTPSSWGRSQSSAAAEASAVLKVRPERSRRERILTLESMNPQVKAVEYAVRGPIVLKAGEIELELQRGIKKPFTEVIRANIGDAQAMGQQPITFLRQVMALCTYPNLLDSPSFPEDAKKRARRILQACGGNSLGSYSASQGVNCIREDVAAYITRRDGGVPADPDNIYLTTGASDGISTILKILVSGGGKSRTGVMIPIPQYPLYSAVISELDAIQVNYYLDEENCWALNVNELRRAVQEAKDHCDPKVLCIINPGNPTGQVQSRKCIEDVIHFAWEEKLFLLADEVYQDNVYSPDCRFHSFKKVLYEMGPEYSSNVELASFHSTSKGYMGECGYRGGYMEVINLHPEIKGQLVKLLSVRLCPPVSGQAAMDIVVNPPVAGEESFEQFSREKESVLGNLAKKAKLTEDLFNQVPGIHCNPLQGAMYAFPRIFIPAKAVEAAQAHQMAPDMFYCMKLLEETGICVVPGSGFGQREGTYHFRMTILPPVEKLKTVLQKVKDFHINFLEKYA
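Inhibition is scored from Amplex Red fluorescence generated when pyruvate oxidase and HRP act on pyruvate released by GPT2. Reactions contain 10ng/uL enzyme, 250uM a-KG and 2mM L-alanine and run 30 min at room temperature.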
* = called active by the depositor; [ ] = remark or other dose. Most compounds without a hit are left out; they make up all but 10% or so of the library. Unless noted, calls come from the whole dose curve; as a rule, active = well fitted curve in the direction sought with a large enough effect; inconclusive = small, poorly fitted or top-dose-only effect, or another doubt; inactive = no such curve, though single readings can be large; an effect the other way counts as inactive or inconclusive. % is set by controls: 0 for no effect and ±100 for the full control effect; potency is the fitted concentration of half-maximal effect.

Results for Oc1ccc(-c2nc(C3CC3)nc3c2CCN(Cc2ccsc2)CC3)cc1 ?
HEK cytotox: inconclusive; NIH3T3 tox: inconclusive; GPT2 inhibitor: inactive

What do the screens show for `O=C(NCc1cccc(C(F)(F)F)c1)c1ccc2nc(-c3ccccn3)oc2c1`?
HEK cytotox: inconclusive; NIH3T3 tox: 40µM*; GPT2 inhibitor: 5%

How did CN(C(=O)Cc1cccc(Cl)c1)C1CCCc2ccccc21 (stereo unspecified) do in these assays?
HEK cytotox: 100µM*; NIH3T3 tox: inconclusive; FLuc inh: inactive; hNpr1 antagonist: 6%[70.6 µM]; GPT2 inhibitor: inactive

How did COc1ccc(-c2cn3c(n2)N(C(=O)Cc2cccs2)CCC3)cc1 do in these assays?
HEK cytotox: inconclusive; NIH3T3 tox: inconclusive; FLuc inh: inactive; hNpr1 antagonist: -2%; GPT2 inhibitor: inactive

Results for O=C(NCC1CCOCC1)c1cnc2n[nH]c(-c3ccccc3)c2n1 ?
HEK cytotox: inconclusive; NIH3T3 tox: 79µM*; FLuc inh: inactive; hNpr1 antagonist: 4%[70.6 µM]; GPT2 inhibitor: 2%[88.5 µM]

How did N#Cc1ccc(C(=O)N2CCCC(n3cc(-c4nc(-c5ccccc5)no4)nn3)C2)cc1 (stereo unspecified) do in these assays?
HEK cytotox: inconclusive; NIH3T3 tox: -23%; FLuc inh: inconclusive; hNpr1 antagonist: 11µM*; GPT2 inhibitor: -1%

What do the screens show for `O=C(NCCC1=CCCCC1)C1CCN(C(=O)c2ncn3c2COC(c2ccc(F)cc2)C3)CC1` (stereo unspecified)?
HEK cytotox: -13%; NIH3T3 tox: -23%; FLuc inh: 22µM*; hNpr1 antagonist: -6%; GPT2 inhibitor: inactive

How did COC(=O)[C@@H]1Cc2c([nH]c3ccccc23)[C@H]2C[C@@H](NCCc3cnc[nH]3)C[C@@H](c3ccccc3F)N21 do in these assays?
HEK cytotox: 25µM*; NIH3T3 tox: 28µM*; FLuc inh: inactive; hNpr1 antagonist: -14%; GPT2 inhibitor: 1%

How did Cc1ccc(-n2nc(C)c([C@@H]3C=C[C@@H](NCc4cccc(C#N)c4)C3)c2C)cc1Cl do in these assays?
HEK cytotox: 25µM*; NIH3T3 tox: inconclusive; FLuc inh: inconclusive; hNpr1 antagonist: inconclusive; GPT2 inhibitor: -10%[88.5 µM]

How did COc1ccc2c(c1)OCC(C(=O)NCCNc1cc(C)ccn1)C2 (stereo unspecified) do in these assays?
HEK cytotox: -15%; NIH3T3 tox: 79µM*; FLuc inh: inactive; hNpr1 antagonist: 2%; GPT2 inhibitor: -1%

What do the screens show for `COc1ccc(-c2cc3c(ccn3C(C)C)c(C(=O)NCc3c(C)cc(C)[nH]c3=O)n2)cn1`?
HEK cytotox: inconclusive; NIH3T3 tox: inconclusive; FLuc inh: inactive; hNpr1 antagonist: 1%; GPT2 inhibitor: 4%

What do the screens show for `COc1ccc(-c2cc(N3CCOCC3=O)c3cncn3c2)cc1OC`?
HEK cytotox: -7%[172 µM]; NIH3T3 tox: inconclusive; FLuc inh: inactive; hNpr1 antagonist: 1%[70.6 µM]; GPT2 inhibitor: -18%[88.5 µM]

How did COc1ccc(Nc2ccnc(N3CCC(C(=O)NCC(F)(F)F)CC3)n2)cc1 do in these assays?
HEK cytotox: 79µM*; NIH3T3 tox: inconclusive; GPT2 inhibitor: inactive

What do the screens show for `CC1(COc2ccccc2)COc2ccc(C(=O)NCc3ccco3)cc2N1` (stereo unspecified)?
HEK cytotox: inconclusive; NIH3T3 tox: inconclusive; FLuc inh: inactive; hNpr1 antagonist: 2%[70.6 µM]; GPT2 inhibitor: inactive

How did CC1=C[C@@H](CNCc2ccco2)[C@H](C(C)C)C[C@H]1Cc1nnc(C(C)(C)C)o1 do in these assays?
HEK cytotox: 63µM*; NIH3T3 tox: 100µM*; FLuc inh: inactive; hNpr1 antagonist: 1%[70.6 µM]; GPT2 inhibitor: -3%[88.5 µM]

What do the screens show for `CN1C(=O)CCC2(CNC(=O)c3cccc4nccnc34)CCCC=C12` (stereo unspecified)?
HEK cytotox: 79µM*; NIH3T3 tox: inconclusive; FLuc inh: inactive; hNpr1 antagonist: 3%; GPT2 inhibitor: inactive

What do the screens show for `Cc1cccc(-c2nc(CN3CCC(c4nc(-c5cccn5C)no4)C3)no2)c1` (stereo unspecified)?
HEK cytotox: inconclusive; NIH3T3 tox: inconclusive; GPT2 inhibitor: inactive

How did CCN1CCC(OCCCNC(=O)c2ccc(CC3CCN(C(C)=O)CC3)cc2)CC1 do in these assays?
HEK cytotox: inconclusive; NIH3T3 tox: inconclusive; GPT2 inhibitor: 4%

Results for Cc1ccc(-c2noc([C@@H]3C[C@H](NC(=O)COc4ccccc4)CN3C)n2)cc1 ?
HEK cytotox: inconclusive; NIH3T3 tox: inconclusive; FLuc inh: inconclusive; hNpr1 antagonist: -9%[70.6 µM]; GPT2 inhibitor: inconclusive

What do the screens show for `CNC(=O)c1cc(C)nc2onc(C3CCCN(C(=O)C(C)(C)C)C3)c12` (stereo unspecified)?
HEK cytotox: 3%; NIH3T3 tox: -2%

What do the screens show for `O=C(NC1CCCC1)N1CCc2nc(C3CC3)nc(-c3ccc(Cl)cc3)c2C1`?
HEK cytotox: inconclusive; NIH3T3 tox: inconclusive; GPT2 inhibitor: inactive

Results for COc1cccc(CNC(=O)c2nnn3cc(C)[nH]c(=O)c23)c1 ?
HEK cytotox: 12%; NIH3T3 tox: -15%; FLuc inh: inactive; hNpr1 antagonist: 2%; GPT2 inhibitor: -30%

Results for CC1(C(=O)NCc2cccnc2)CCCc2cnc(NCc3ccccc3)nc21 (stereo unspecified) ?
HEK cytotox: inconclusive; NIH3T3 tox: 50µM*; FLuc inh: inactive; hNpr1 antagonist: 6%[70.6 µM]; GPT2 inhibitor: inactive

What do the screens show for `O=C(c1nnc(CNc2ccc(OC(F)(F)F)cc2)n1-c1ccccc1)N1CCC[C@@H]1CN1CCCC1`?
HEK cytotox: 71µM*; NIH3T3 tox: inconclusive; FLuc inh: inactive; hNpr1 antagonist: 3%; GPT2 inhibitor: inconclusive

What do the screens show for `Cc1cc(C)cc(NC(=O)c2cc3n(n2)CC(c2ccc4c(c2)OCO4)OC3)c1` (stereo unspecified)?
HEK cytotox: 89µM*; NIH3T3 tox: inconclusive; FLuc inh: inactive; hNpr1 antagonist: -19%; GPT2 inhibitor: inactive

Results for O=C(Nc1cc(-c2ccncc2)nn1-c1ccccc1)C1CC1 ?
HEK cytotox: 2%[172 µM]; NIH3T3 tox: inconclusive; GPT2 inhibitor: -3%[88.5 µM]

Results for O=C(NCCOc1ccccc1)c1nc2c(o1)CCN(Cc1cc(F)ccc1F)CC2 ?
HEK cytotox: inconclusive; NIH3T3 tox: inconclusive; FLuc inh: inactive; hNpr1 antagonist: -4%[70.6 µM]; GPT2 inhibitor: -14%[88.5 µM]

How did CCOc1ccccc1CN1CCCC12Cc1ccccc1CNC2=O (stereo unspecified) do in these assays?
HEK cytotox: -19%; NIH3T3 tox: -17%; GPT2 inhibitor: -4%

Results for O=C1NCCCCCCN(C(=O)c2cccnc2)[C@H]2C[C@H](C(=O)N3CCc4ccccc4C3)C[C@@H]12 ?
HEK cytotox: -2%; NIH3T3 tox: 28µM*; FLuc inh: inactive; hNpr1 antagonist: 1%; GPT2 inhibitor: inactive

How did Cc1ccc([S+](=O)([O-])N2CCC(C(=O)N3CCC(c4nc5ncccc5[nH]4)CC3)C2)cc1 (stereo unspecified) do in these assays?
HEK cytotox: -6%; NIH3T3 tox: 1%; GPT2 inhibitor: inactive

What do the screens show for `COc1ccc(C(=O)Nc2cc(C3CCCC3)nn2C)cc1`?
HEK cytotox: 100µM*; NIH3T3 tox: inconclusive; GPT2 inhibitor: inactive
